Laboratory results: the supplement of paper PMC6555819

System: THRa homodimer (NR concentration 90 nM)
Experiment: PBM binding z-score (relative to random genomic background probes); higher = stronger binding; sequences stand for … in GC…GCGATTGACAGCGTAGAATGAAGG
How it was run: (§1)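 Scanned fluorescence from custom Agilent 4×180K protein-binding microarrays was regression-normalized. Binding z-scores use random background probes as reference. Ligand-free nuclear receptor dimers were incubated on the arrays for 1 h and detected with antibodies against each partner (one per run).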

Sequence	PBM binding z-score
CTCGAAATGTCGGTTGAGGTGAGTATACGGATAA	1.36
TAGCCTAGGTCATTCAGGGGCCAATATAGAAAGC	0.878
CGACCTAGGTCATCCAGGACAGTGAATACATTGA	2.18
GCTTGTAGATCAAGGTTGAGAAAGACTAAGCTAA	-0.906
GCAGACAGGTGAAACGAAGGTAACTCAGGGTGGC	-0.157
ATATGCAGGTTAAGGGTCATTCAGGTTGGTTCGC	1.26
ATCCCTAGGTAAAGTTCAGTGAAAGATCGATAGA	0.22
CATACTGGGCCAAGGTCATTGATCAGTCAAAGCA	2.63
CGTCCAAGGTCAATGGTCAGTGAAGAGATGACGG	2.11
CCGACTGGGGCAAGGATACCATAACGCACAGCCA	0.154
CCTAGTTGGTAAGGAGGTCACACACCGGATATGA	2.35
TAGCCTAGGTAATTCAGGGGCCAGTATAGAAAGC	-0.13
CGTCCATGGTCATAGGAGGTCAGTGAAGACAGAT	0.621
GGAACGAGGGCAAAGTTGATAACATCTGTCGACG	-0.123
TCGAGTAGGTTACGAATGGGGCATTCAGCTTTCT	-1.13
TCGAGTAGCTTAGTCGGGGCATTCAGCCAACATA	-0.688
CGAACTAGGTCATCCAGGACAGTGAATACATTGA	1.84
GCTAGCCGGCCATTTGGGTCACTCAATGACGGGC	0.719
TCATATAGGTAAACAGGTGCAAGTCCGTAAGTTA	0.416
CGTCCAAGGTCAAGGTAAGTGAAAGAGACTCGAA	2.14

Sequence	PBM binding z-score
CCTTACGGGTCACAAGGTTATAGCACGACGAGCG	0.935
ACTATTAGTTGAGACGAGGCCAACCGATAGGTTG	0.433
TCTTGTAAATCAAAGGTTAAGAAAGCCGAAGCCT	-0.284
TCATATAGGTAAACAGGTGAAAGTGCGTAAGTTA	0.583
CGTCCAAGATCAAAGGTCAGTGAAGAGATGACGG	0.239
CCTGCTAGGTCAATGGTCAGCTACAGCAGCTCGC	1
AGAGACAGGTGAGTGAAGGTAACTCAGCTGGACG	0.04
ATCTTTAGGTAAAGTTCAGTGAAAGATCGATAGA	0.0896
TAGCCTAGGTCATGGGCCGGTATACCACGCGAAC	1.37
CCTAGCAGGCCAATCTGTGTCACTCAAGGCTTGA	-0.64
CGGACTAGGTCAAGGACAGTGAATCTCCGCACGC	2.06
ATCTCTAGGTAACCAAGTTCCGTGAATGCCGAAC	0.462
CAAACTAGGTCAAGGTCACAGTCGGTTTGTGCCA	4.75
CTCGAAAGGTCGGTTGAGGTAAGTATACGGATAA	0.648
TCTCGGAGGGCACGAAGGTCAGAGCTTTCCAGAG	-0.228
TCATATAGGTAAAAGGTGAAAGTCGGTGTGGTAA	0.633
CCGACTGGGGCATAAGCTTACCATAAGCCAGCCC	-1.06
CCGACTGGGGCAAAGGTTACTATACTCAGTACGA	-0.197
AGTCAAAGTTCAGGACGAGGTAACCTAAAGCACG	1.92
CCAGACAGGTGTAAGGTAACTCAGTCTGGTACGC	1.21

System: VDR homodimer (NR concentration 270 nM)
Experiment: as above
How it was run: as §1

Sequence	PBM binding z-score
CTCGAAATGTCGGTTGAGGTGAGTATACGGATAA	0.263
TAGCCTAGGTCATTCAGGGGCCAATATAGAAAGC	2.13
CGACCTAGGTCATCCAGGACAGTGAATACATTGA	2.5
GCTTGTAGATCAAGGTTGAGAAAGACTAAGCTAA	-0.235
GCAGACAGGTGAAACGAAGGTAACTCAGGGTGGC	-0.798
ATATGCAGGTTAAGGGTCATTCAGGTTGGTTCGC	4.45
ATCCCTAGGTAAAGTTCAGTGAAAGATCGATAGA	2.35
CATACTGGGCCAAGGTCATTGATCAGTCAAAGCA	3.71
CGTCCAAGGTCAATGGTCAGTGAAGAGATGACGG	2.25
CCGACTGGGGCAAGGATACCATAACGCACAGCCA	-0.376
CCTAGTTGGTAAGGAGGTCACACACCGGATATGA	2.37
TAGCCTAGGTAATTCAGGGGCCAGTATAGAAAGC	-0.354
CGTCCATGGTCATAGGAGGTCAGTGAAGACAGAT	1.16
GGAACGAGGGCAAAGTTGATAACATCTGTCGACG	1.42
TCGAGTAGGTTACGAATGGGGCATTCAGCTTTCT	-0.811
TCGAGTAGCTTAGTCGGGGCATTCAGCCAACATA	-0.534
CGAACTAGGTCATCCAGGACAGTGAATACATTGA	1.96
GCTAGCCGGCCATTTGGGTCACTCAATGACGGGC	0.157
TCATATAGGTAAACAGGTGCAAGTCCGTAAGTTA	1.14
CGTCCAAGGTCAAGGTAAGTGAAAGAGACTCGAA	1.56

Sequence	PBM binding z-score
CCTTACGGGTCACAAGGTTATAGCACGACGAGCG	1.54
ACTATTAGTTGAGACGAGGCCAACCGATAGGTTG	0.394
TCTTGTAAATCAAAGGTTAAGAAAGCCGAAGCCT	-0.116
TCATATAGGTAAACAGGTGAAAGTGCGTAAGTTA	0.623
CGTCCAAGATCAAAGGTCAGTGAAGAGATGACGG	1.07
CCTGCTAGGTCAATGGTCAGCTACAGCAGCTCGC	0.15
AGAGACAGGTGAGTGAAGGTAACTCAGCTGGACG	-0.14
ATCTTTAGGTAAAGTTCAGTGAAAGATCGATAGA	1.95
TAGCCTAGGTCATGGGCCGGTATACCACGCGAAC	0.45
CCTAGCAGGCCAATCTGTGTCACTCAAGGCTTGA	-0.327
CGGACTAGGTCAAGGACAGTGAATCTCCGCACGC	-0.118
ATCTCTAGGTAACCAAGTTCCGTGAATGCCGAAC	-0.111
CAAACTAGGTCAAGGTCACAGTCGGTTTGTGCCA	4.27
CTCGAAAGGTCGGTTGAGGTAAGTATACGGATAA	0.257
TCTCGGAGGGCACGAAGGTCAGAGCTTTCCAGAG	1.81
TCATATAGGTAAAAGGTGAAAGTCGGTGTGGTAA	0.737
CCGACTGGGGCATAAGCTTACCATAAGCCAGCCC	-0.947
CCGACTGGGGCAAAGGTTACTATACTCAGTACGA	0.164
AGTCAAAGTTCAGGACGAGGTAACCTAAAGCACG	2.29
CCAGACAGGTGTAAGGTAACTCAGTCTGGTACGC	0.39
